# High-throughput results deposited in PubChem by National Center for Advancing Translational Sciences (NCATS).
# Sampled rows, rich in hits. Any-hit rate of the full collection: about 11%.
# HPGD block = blocks human HPGD enzyme activity | P15428 | purified HPGD, NADH fluorescence kinetic, PGE2 substrate | Potency, µM, for the others: at the highest dose activity change, negative = inhibition, usual class: inhibitors | 150,000 compounds, 4.3% hits | AID 894; active means well fitted inhibition curve with a large enough effect, not every such curve was filed as active; inconclusive means small, poorly fitted or top-dose-only effect, or another doubt; inactive means no such curve, though single readings can be large or run the other way; further: potency means the concentration at half of the fitted maximal effect
#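 20 nM HPGD preincubated 15 min at room temperature with compound in 50 mM Tris-HCl pH 8, 0.01% Tween 20. Started with 1 mM NAD+ and 30 uM prostaglandin E2; NADH fluorescence (360/450 nm) read 5 times over 30-s intervals, last minus first.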
# IMPase Li inh = cell-permeable IMPase inhibitors with lithium potentiation. CHO-M1 cells, IP1 TR-FRET (IP-One), carbachol + lithium. Potency, µM (series often up to 59.4 µM), without a hit: at the highest dose activity, negative = IMPase inhibition, most hits filed as inhibitors. 210,000 compounds, 0.35% hits;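 further: IP1 builds up when IMPase is blocked and the TR-FRET signal falls; potency means the concentration at half of the fitted maximal effect; plate controls were basal vehicle for no effect and high inhibitor control for full effect; nearly all actives have a fitted effect of over 50% in size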
#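 CHO-M1, 2000 cells/well, 16–30 h culture; cpd + low Li+, 30 min 37C; lysis with d2-IP1/Eu-anti-IP1 Ab, 10 min RT; TR-FRET 665/620 ratio and 620 channel; AC50 via Hill.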
# PNC inhibitor = inhibitors of perinucleolar compartment assembly. PC3M PTB-GFP, PNC prevalence imaging, 16 h; stronger effect = lower value. activity change (PNC), negative = inhibition, % at 10 µM. 140,000 compounds, 3.1% hits. AID 2417;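 active means readout at or below -70, meaning at least 70% loss of cells showing the perinucleolar compartment, a nuclear body marking cancer cells; inconclusive means readout between -30 and a set limit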;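 further: plate controls were DMSO wells for no effect and camptothecin positive control wells for full effect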
#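 Compounds are pinned in duplicate onto adhered PC3M cells stably expressing GFP-tagged PTB and incubated 16 h at 37 C. Cells are then fixed, nuclei stained with Hoechst, and PNC-positive cells counted.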
# IMPase inh = membrane-permeable compound that blocks inositol monophosphatase; CHO-M1 cells, IP1 accumulation, HTRF TR-FRET ratio; inhibition (IP1 accumulation), % at 46.1 µM; 120,000 tested, under 10 active; P97697; active means well fitted curve in the direction sought with a large enough effect in the signal ratio, not every such curve was filed as active; inconclusive means small, poorly fitted or top-dose-only effect, or a change in a side signal; inactive means no such curve, though single readings can be large or run the other way; the % refers to the signal ratio;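 further: cells stimulated with carbachol in lithium chloride buffer; plate controls were DMSO basal wells for no effect and reference inhibitor wells for full effect; higher means more IMPase inhibition seen as more IP1 and lower FRET ratio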
#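 Cellular IMPase inhibition is scored as a rise in cytosolic IP1, detected by competitive TR-FRET between d2-labelled IP1 and a europium anti-IP1 antibody. M1-expressing CHO cells were stimulated with carbachol for 30 min at 37C, with lithium (50 mM LiCl) present in the buffer.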
# 12-hLO inh = inhibitors of human 12-lipoxygenase (ALOX12); purified 12-hLO, xylenol orange hydroperoxide absorbance; Potency, µM (doses to about 57.1 µM), without a hit: top-dose activity change, negative = inhibition, most hits filed as inhibitors; 150,000 compounds, 0.12% hits; further: potency means the concentration at half of the fitted maximal effect; nearly all actives have a fitted effect of over 55% in size
# Target sequence (P18054 whole entry, looked up): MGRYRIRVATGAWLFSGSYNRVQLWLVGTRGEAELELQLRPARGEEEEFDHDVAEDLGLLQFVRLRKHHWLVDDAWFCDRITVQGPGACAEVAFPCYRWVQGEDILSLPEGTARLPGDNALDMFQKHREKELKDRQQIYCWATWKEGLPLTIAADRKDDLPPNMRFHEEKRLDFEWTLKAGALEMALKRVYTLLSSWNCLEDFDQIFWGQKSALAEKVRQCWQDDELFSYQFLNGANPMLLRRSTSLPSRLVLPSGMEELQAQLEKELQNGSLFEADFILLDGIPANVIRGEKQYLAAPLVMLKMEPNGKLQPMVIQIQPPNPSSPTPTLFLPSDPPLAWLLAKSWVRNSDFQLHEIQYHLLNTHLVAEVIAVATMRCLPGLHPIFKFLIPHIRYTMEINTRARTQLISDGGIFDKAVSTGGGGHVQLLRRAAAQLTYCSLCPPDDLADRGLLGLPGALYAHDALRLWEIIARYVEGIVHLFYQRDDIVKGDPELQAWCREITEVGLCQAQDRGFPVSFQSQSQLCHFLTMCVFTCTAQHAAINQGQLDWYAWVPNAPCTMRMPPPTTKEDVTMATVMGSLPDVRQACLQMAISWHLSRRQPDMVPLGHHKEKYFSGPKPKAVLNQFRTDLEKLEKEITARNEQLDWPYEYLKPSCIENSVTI
#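 Purified human 12hLO (150 nM), preincubated 15 min with compound, then 40 uM arachidonic acid for 30 min, room temperature, Hepes pH 7.0 with 0.01% Triton X-100. Hydroperoxide detected by ferrous iron/xylenol orange; 573/405 nm absorbance ratio gives reaction progress.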
# ALDH1A1 inh = inhibitors of human aldehyde dehydrogenase 1A1. P00352. Purified ALDH1A1, NADH fluorescence, propionaldehyde substrate. Potency, µM (top dose mostly 75.3 µM), without a hit: at the highest dose activity, negative = inhibition, actives largely listed as inhibitors. 220,000 compounds, 7.3% hits; active means well fitted inhibition curve with a large enough effect, not every such curve was filed as active; inconclusive means small, poorly fitted or top-dose-only effect, or another doubt; inactive means no such curve, though single readings can be large or run the other way;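 further: potency means the concentration at half of the fitted maximal effect; plate controls were no enzyme wells and a reference inhibitor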
# * marks the source's active call; other numbers are inactive results; u = inconclusive; x = not tested or not shown; [ ] = another dose, or the depositor's remark. Unless noted, the call rests on the fitted dose curve; in most records, active means well fitted curve in the direction sought with a large enough effect; inconclusive means small, poorly fitted or top-dose-only effect, or another doubt; inactive means no such curve, though single readings can be large; an effect the other way counts as inactive or inconclusive. Unless noted, on the % scale 0 is the no-effect control and ±100 the full control effect.
SMILES,HPGD block,IMPase Li inh,PNC inhibitor,IMPase inh,12-hLO inh,ALDH1A1 inh
CC(C)NC(=O)N1CCC2(CC1)CCN(C(=O)c1ccncc1)CC2,-6%,4%,x,x,2%,-5%
Cc1cc(C)cc(C(=O)N2CC(=O)Nc3ccccc32)c1,-27%,37%[38.3 µM],-80*,7,-3%,u
COc1ccc(Cl)cc1-c1ccc(C(=O)O)s1,u,-20%,x,x,-4%[0.00818 µM],u
CC1=C(C)C(c2ccccc2)NC(=S)N1 (configuration not stated),-14%,3%,37,x,-5%,13µM*
Cc1ccc(OCCOc2cccc3ccc(C)nc23)c([N+](=O)[O-])c1,x,4%,x,x,x,14µM*
COc1ccc(NCc2nnc(SCC(=O)c3ccc(OC)cc3)o2)cc1,-10%,40%[38.3 µM],u,5,-1%,16µM*
N#Cc1c(N)sc(=S)c2c1CCCCC2,16µM*,10%,44,0,-7%,u
CC(=O)Nc1ccc(S(=O)(=O)N(C)c2ccccc2)cc1,-12%,-5%[38.3 µM],28,5,-3%,1%
COc1ccc(CC(=O)N2CCC(c3ccccc3)C2)cc1 (configuration not stated),x,-5%,x,x,x,u
COc1ccc(N2C(=O)NC(NC(=O)c3ccncc3)(C(F)(F)F)C2=O)cc1 (configuration not stated),-3%,1%[38.3 µM],13,-4,2%,8%
CCC1CO1 (configuration not stated),-4%,-7%,x,x,-1%,-2%
COCCn1c(=O)cnc2cnc(N3CCN(C)CC3)nc21,x,0%,x,x,x,u
O=C(C1=C(O)/C(=C/c2ccc(O)cc2)CCC1)C(F)(F)F,-22%,36%,13,7,u,0.079µM*
COc1cc(OC)cc(-n2nnnc2SCC(=O)Nc2ccc(C(C)=O)cc2)c1,-23%,3.5µM*,43,-5,4%,-1%
O[C@@](CCN1CCCCC1)(c1ccccc1)C1CCCCC1,-5%,12%,x,21[20.6 µM],0%[25.6 µM],-6%[20.9 µM]
CN(C)c1ccnc(NCc2ccccc2)c1C#N,14µM*,1%[38.3 µM],u,-14,-3%,u
Cc1cccc(CS(=O)(=O)c2nnc([C@H](Cc3ccccc3)NC(=O)OC(C)(C)C)o2)c1,14µM*,21%[38.3 µM],-1,23,-7%,22µM*
CCC(C)NC(=O)CN(c1ccc(Cl)c(Cl)c1)S(C)(=O)=O (configuration not stated),x,5%,x,x,x,-5%
COc1ccc2[nH]cc(C(=O)CN3CCCCC3)c2c1,-12%,-8%[38.3 µM],21,u,0%,-16%
COc1cc(-c2nc(S(=O)(=O)c3ccc(C)cc3)c(N3CCOCC3)o2)cc(OC)c1OC,-12%,-7%,u,-3,0%,1.1µM*
O=C(OCc1nnc(-c2ccccc2)o1)c1cccnc1Cl,x,-1%,x,x,x,0%
CSCCOC(=O)C1=C(C)Nc2ccc(C)cc2S1,-14%,32%[38.3 µM],u,2,-17%,14µM*
O=C(c1ccccc1)c1c[nH]c(C(=O)NNc2ccccc2)c1,x,10%,x,x,x,22µM*
O=C1c2ccccc2C(=O)C12OC2c1ccc(Cl)cc1Cl (configuration not stated),-18%,-2%,-24,x,1%,25µM*
O=c1c(-c2ccco2)[n+]([O-])c2ccccc2n1OCc1ccccc1,u,0%[38.3 µM],10,7,-18%,22µM*
SMILES,HPGD block,IMPase Li inh,PNC inhibitor,IMPase inh,12-hLO inh,ALDH1A1 inh
O=C(COc1ccc2ccc(=O)oc2c1)N1CCc2ccccc21,x,-16%,x,x,x,u
Cc1ccc(C(C)C)c(OCC(=O)Nc2c(C(=O)c3ccccc3)oc3ccccc23)c1,x,x,x,-4,x,x
COc1cccc(NC(=S)NCc2cccs2)c1,18µM*,-4%,-7,x,-1%,-9%
COC(=O)c1cn(-c2ccccc2)nc1-c1ccncc1,-7%,-7%[38.3 µM],-22,7,-15%,u
CC1CCN(C2=C(NS(=O)(=O)c3ccc(Cl)cc3)C(=O)c3ccccc3C2=O)CC1,-7%,17%,-18,x,-2%,u
O=C(CCl)N=c1sccn1Cc1cccc2ccccc12,x,11%,x,x,x,20µM*
CC(C)(C)c1ccc(S(=O)(=O)/C=C\C#N)cc1,2.8µM*,32%,x,20,-8%,0.056µM*
NNC(=O)[C@@H](O)[C@H](O)C(=O)NN,0%,1%,x,x,3%[11.4 µM],1%[13.5 µM]
Cc1ccc(F)cc1NC(=O)CSc1nc(-c2cccs2)cc(C(F)(F)F)n1,x,x,x,-2,x,x
COc1cc(C(=O)NCc2ccccc2)cc(Br)c1OC,22µM*,-9%,u,x,-2%,3%
Cc1cc(C)cc(NC(=O)Cn2cc3c(n2)CCCCC3)c1,20µM*,22%[38.3 µM],-17,1,-4%,-8%
CN1CCN(c2nc3c(c(=O)[nH]c(=O)n3C)n2CCCSc2nnnn2-c2ccccc2)CC1,x,1%,x,x,x,22µM*
COc1ccc(C(=O)CCC(=O)Nc2cccc(Cl)c2)cc1,x,6%,x,x,x,11%
CCN1C(=O)c2ccc(C(=O)Nc3nccs3)cc2C1=O,-8%,33%[38.3 µM],u,-1,-3%,4.5µM*
CCCCn1ccnc1C(=O)c1cc(S(=O)(=O)N2CCOCC2)ccc1C,-9%,26%[38.3 µM],u,3,8%,5%
O=C(Nc1cccc(F)c1)N1CCC2(CC1)CCN(C(=O)c1cnccn1)CC2,-2%,5%,x,x,-2%,14%
Cc1ccc2c(c1)C1CN(C)CCC1N2C(=S)NC(=O)c1ccc(Br)cc1 (configuration not stated),x,-6%,x,x,x,14µM*
CCCCn1c(-c2csc(C(C)C)c2)n[nH]c1=S,u,9%,-109*,x,u,7.9µM*
CCOC(=O)C1(Cc2ccccc2C(F)(F)F)CCN(CC2CC2)CC1,x,13%,x,x,x,7%
COc1ccc(CNC(=O)c2csc(Cc3ccc(Cl)cc3)n2)cc1,-12%,3%[38.3 µM],-106*,-2,-5%,-6%
CCNc1ncc2nc(C)c(=O)n(CCOC)c2n1,x,-14%,x,x,x,u
